Reference: ChEMBL document CHEMBL4513146, “CO-ADD screening of Karazin Kharkiv National University (Ukraine) compounds”
Entries with a potency or affinity are not part of this list.

test system: Candida albicans; conditions: Concentration 32 ug.mL-1; ASSAY_TEST Inhibition of Fungal Growth; detection method Absorption (OD530)

Compared with CCCCc1ccc(NC(=O)Cn2nc3c(N4CCSCC4)nc4ccccc4n3c2=O)cc1, Cc1ccc(NC(=O)Cn2nc3c(N4CCOCC4)nccn3c2=O)cc1Cl is higher in Inhibition: -0.87% for the first, 3.12% for the second.

Compared with COc1ccc(NC(=O)Cn2nc3c4cc(-c5ccc(Cl)cc5)nn4ccn3c2=O)c(OC)c1, COc1ccc(NC(=O)Cn2nc3c4cc(-c5ccc(F)cc5)nn4ccn3c2=O)c(OC)c1 is higher in Inhibition: 1.15% for the first, 2.08% for the second.

Compared with Cc1cc(C)cc(Nc2nc(C)cc3nn(CC(=O)NCc4ccco4)c(=O)n23)c1, Cc1cc(C)c(NC(=O)Cn2nc3c(SC4CCCCC4)nccn3c2=O)c(C)c1 is higher in Inhibition: 2.86% for the first, 13.47% for the second.

Compared with Cc1ccc(Cl)cc1NC(=O)CSc1nnc2n(CC3CCCO3)c(=O)c3sccc3n12 (stereo not given), Cc1ccc(NC(=O)CSc2nnc3c(=O)n(-c4ccccc4)ccn23)c(C)c1 is higher in Inhibition: -1.49% for the first, 2.18% for the second.

First: O=C(CSc1nnc2c(=O)n(-c3ccc(F)cc3)ccn12)N1CCN(c2ccc(F)cc2)CC1
Second: COc1cccc(-n2ccn3c(SCC(=O)Nc4cccc(F)c4)nnc3c2=O)c1
The Inhibition of the first is lower: -0.55% for the first, 10.45% for the second.

Compared with COc1ccc2[nH]cc(C(=O)CSc3nnc4c(=O)n(-c5cccc(Cl)c5C)ccn34)c2c1, COc1ccc(NC(=O)CSc2nnc3c(=O)n(-c4ccccc4OC)ccn23)cc1Cl is higher in Inhibition: 2.95% for the first, 3.75% for the second.

First: COc1cccc(-c2noc(Cn3nc4ccc(-c5ccccc5)nn4c3=O)n2)c1OC
Second: Cc1cccc(C)c1NC(=O)Cn1nc2n(C)c(=O)c3c(c(-c4ccccc4)cn3C)n2c1=O
The Inhibition of the first is higher: 2.21% for the first, 0.83% for the second.

First: COC(=O)c1ccc(NC(=O)Cn2c(=O)c3nnc(C(C)C)n3c3ccccc32)cc1
Second: CCOc1ccccc1NC(=O)Cn1c(=O)c2nnc(C(C)C)n2c2ccccc21
The Inhibition of the first is lower: -0.03% for the first, 1.06% for the second.

Going from Cc1ccc(CNC(=O)CSc2nnc3c(=O)n(-c4ccccc4)ccn23)cc1 to COc1cccc(-n2ccn3c(SCC(=O)NCc4ccc(C)cc4)nnc3c2=O)c1, the Inhibition falls from 3.44% to 2%.

Going from O=c1c2sccc2n2c(=O)n(Cc3ccccc3Cl)nc2n1CCc1ccccc1 to COc1ccc(CCn2c(=O)c3sccc3n3c(=O)n(Cc4ccc(F)cc4)nc23)cc1OC, the Inhibition rises from 2.07% to 11.53%.

Compared with Cc1cccc(NC(=O)Cn2nc3c(SC4CCCCC4)nccn3c2=O)c1C, O=C(Cn1nc2c(SC3CCCCC3)nccn2c1=O)Nc1cccc(Cl)c1 is higher in Inhibition: -1.44% for the first, 27.21% for the second.

Compared with CCCCOc1ccc(-c2cc3c4nnc(SCC(=O)Nc5cc(F)ccc5C)n4ccn3n2)cc1, COc1ccc(-c2cc3c4nnc(SCC(=O)Nc5cccc(C)c5C)n4ccn3n2)cc1 is lower in Inhibition: 9.93% for the first, 3.48% for the second.

First: COC(=O)c1ccccc1NC(=O)CSc1nc2ccccc2n2c(C(C)C)nnc12
Second: CCOC(=O)c1ccccc1NC(=O)Cn1nc2c(Oc3cccc(OC)c3)nccn2c1=O
The Inhibition of the first is lower: -0.8% for the first, 0.95% for the second.

Compared with CCCN(C)c1nccn2c(=O)n(CC(=O)Nc3cccc(C(F)(F)F)c3)nc12, Cc1cc(Br)ccc1NC(=O)Cn1nc2c(Sc3ccccc3)nccn2c1=O is higher in Inhibition: -0.05% for the first, 6.68% for the second.

Compared with O=S(=O)(c1ccc2nncn2c1)N(Cc1cc(F)cc(F)c1)c1ccc(F)c(F)c1, Cc1ccc(N(Cc2cc(F)cc(F)c2)S(=O)(=O)c2cccn3c(C)nnc23)cc1 is higher in Inhibition: 1.89% for the first, 5.37% for the second.

Compared with COc1ccc(CNC(=O)CSc2nnc3c4cc(-c5ccc(C)cc5)nn4ccn23)cc1, Cc1ccc(-c2cc3c4nnc(CCC(=O)NCc5ccc(F)c(Cl)c5)n4ccn3n2)cc1C is higher in Inhibition: 1.16% for the first, 2.11% for the second.

Going from CC(C)c1ccc(N(Cc2ccccc2F)S(=O)(=O)c2cccn3cnnc23)cc1 to Cc1ccc(N(Cc2ccc(F)cc2)S(=O)(=O)c2ccc3nnc(C)n3c2)cc1, the Inhibition rises from -0.83% to 1.54%.

Going from CCOc1ccc(C(=O)Cn2nc3n(CCC(C)C)c(=O)c4sccc4n3c2=O)cc1 to CCc1nnc2c(=O)n(CC(=O)Nc3cccc(C#N)c3)c3ccccc3n12, the Inhibition rises from 2.69% to 5.47%.

First: Cc1ccc(NC(=O)Cn2nc3ccc(SCc4ccc(Cl)cc4)nn3c2=O)cc1
Second: COc1ccc(NC(=O)Cn2nc3c(SC4CCCCC4)nccn3c2=O)cc1
The Inhibition of the first is higher: 7.44% for the first, 6.08% for the second.

Compared with COc1cccc(CNC(=O)CSc2nnc3ccc(C(=O)Nc4cccc(F)c4)cn23)c1, O=c1c2nn(Cc3ccc([N+](=O)[O-])cc3)c(=O)n2ccn1-c1ccccc1 is higher in Inhibition: 0.25% for the first, 3.56% for the second.

test system: Cryptococcus neoformans; conditions: Concentration 32 ug.mL-1; ASSAY_TEST Inhibition of Fungal Growth; detection method Resazurin; Absorption (OD600-OD570); plate type 384well; NBS; CORNING #3640

Going from CCCCc1ccc(NC(=O)Cn2nc3c(N4CCSCC4)nc4ccccc4n3c2=O)cc1 to Cc1ccc(NC(=O)Cn2nc3c(N4CCOCC4)nccn3c2=O)cc1Cl, the Inhibition rises from -24.44% to -5.46%.

First: COc1ccc(NC(=O)Cn2nc3c4cc(-c5ccc(Cl)cc5)nn4ccn3c2=O)c(OC)c1
Second: COc1ccc(NC(=O)Cn2nc3c4cc(-c5ccc(F)cc5)nn4ccn3c2=O)c(OC)c1
The Inhibition of the first is lower: -23.56% for the first, -15.48% for the second.

Going from Cc1cc(C)cc(Nc2nc(C)cc3nn(CC(=O)NCc4ccco4)c(=O)n23)c1 to Cc1cc(C)c(NC(=O)Cn2nc3c(SC4CCCCC4)nccn3c2=O)c(C)c1, the Inhibition falls from -8.71% to -24.78%.

First: Cc1ccc(Cl)cc1NC(=O)CSc1nnc2n(CC3CCCO3)c(=O)c3sccc3n12 (stereo not given)
Second: Cc1ccc(NC(=O)CSc2nnc3c(=O)n(-c4ccccc4)ccn23)c(C)c1
The Inhibition of the first is lower: -15.54% for the first, -11.34% for the second.

Going from O=C(CSc1nnc2c(=O)n(-c3ccc(F)cc3)ccn12)N1CCN(c2ccc(F)cc2)CC1 to COc1cccc(-n2ccn3c(SCC(=O)Nc4cccc(F)c4)nnc3c2=O)c1, the Inhibition rises from -6.2% to -5.71%.

Going from COc1ccc2[nH]cc(C(=O)CSc3nnc4c(=O)n(-c5cccc(Cl)c5C)ccn34)c2c1 to COc1ccc(NC(=O)CSc2nnc3c(=O)n(-c4ccccc4OC)ccn23)cc1Cl, the Inhibition falls from -9.58% to -12.03%.

First: COc1cccc(-c2noc(Cn3nc4ccc(-c5ccccc5)nn4c3=O)n2)c1OC
Second: Cc1cccc(C)c1NC(=O)Cn1nc2n(C)c(=O)c3c(c(-c4ccccc4)cn3C)n2c1=O
The Inhibition of the first is higher: -2.99% for the first, -9.16% for the second.

Compared with COC(=O)c1ccc(NC(=O)Cn2c(=O)c3nnc(C(C)C)n3c3ccccc32)cc1, CCOc1ccccc1NC(=O)Cn1c(=O)c2nnc(C(C)C)n2c2ccccc21 is higher in Inhibition: -26.77% for the first, -2.8% for the second.

Compared with Cc1ccc(CNC(=O)CSc2nnc3c(=O)n(-c4ccccc4)ccn23)cc1, COc1cccc(-n2ccn3c(SCC(=O)NCc4ccc(C)cc4)nnc3c2=O)c1 is higher in Inhibition: -18.23% for the first, -8.56% for the second.

Going from O=c1c2sccc2n2c(=O)n(Cc3ccccc3Cl)nc2n1CCc1ccccc1 to COc1ccc(CCn2c(=O)c3sccc3n3c(=O)n(Cc4ccc(F)cc4)nc23)cc1OC, the Inhibition falls from -28.45% to -31.44%.

Compared with Cc1cccc(NC(=O)Cn2nc3c(SC4CCCCC4)nccn3c2=O)c1C, O=C(Cn1nc2c(SC3CCCCC3)nccn2c1=O)Nc1cccc(Cl)c1 is lower in Inhibition: -15.81% for the first, -17.97% for the second.

Going from CCCCOc1ccc(-c2cc3c4nnc(SCC(=O)Nc5cc(F)ccc5C)n4ccn3n2)cc1 to COc1ccc(-c2cc3c4nnc(SCC(=O)Nc5cccc(C)c5C)n4ccn3n2)cc1, the Inhibition rises from -31.79% to -22.8%.

First: COC(=O)c1ccccc1NC(=O)CSc1nc2ccccc2n2c(C(C)C)nnc12
Second: CCOC(=O)c1ccccc1NC(=O)Cn1nc2c(Oc3cccc(OC)c3)nccn2c1=O
The Inhibition of the first is lower: -7.61% for the first, -5.16% for the second.

Compared with CCCN(C)c1nccn2c(=O)n(CC(=O)Nc3cccc(C(F)(F)F)c3)nc12, Cc1cc(Br)ccc1NC(=O)Cn1nc2c(Sc3ccccc3)nccn2c1=O is lower in Inhibition: -3.78% for the first, -7.39% for the second.

Going from O=S(=O)(c1ccc2nncn2c1)N(Cc1cc(F)cc(F)c1)c1ccc(F)c(F)c1 to Cc1ccc(N(Cc2cc(F)cc(F)c2)S(=O)(=O)c2cccn3c(C)nnc23)cc1, the Inhibition rises from -12.17% to -9.88%.

Compared with COc1ccc(CNC(=O)CSc2nnc3c4cc(-c5ccc(C)cc5)nn4ccn23)cc1, Cc1ccc(-c2cc3c4nnc(CCC(=O)NCc5ccc(F)c(Cl)c5)n4ccn3n2)cc1C is lower in Inhibition: -27.11% for the first, -43.73% for the second.

Compared with CC(C)c1ccc(N(Cc2ccccc2F)S(=O)(=O)c2cccn3cnnc23)cc1, Cc1ccc(N(Cc2ccc(F)cc2)S(=O)(=O)c2ccc3nnc(C)n3c2)cc1 is lower in Inhibition: -6.6% for the first, -13.44% for the second.

Compared with CCOc1ccc(C(=O)Cn2nc3n(CCC(C)C)c(=O)c4sccc4n3c2=O)cc1, CCc1nnc2c(=O)n(CC(=O)Nc3cccc(C#N)c3)c3ccccc3n12 is lower in Inhibition: -12.75% for the first, -28.04% for the second.

Going from Cc1ccc(NC(=O)Cn2nc3ccc(SCc4ccc(Cl)cc4)nn3c2=O)cc1 to COc1ccc(NC(=O)Cn2nc3c(SC4CCCCC4)nccn3c2=O)cc1, the Inhibition falls from -7.75% to -26.97%.

Compared with COc1cccc(CNC(=O)CSc2nnc3ccc(C(=O)Nc4cccc(F)c4)cn23)c1, O=c1c2nn(Cc3ccc([N+](=O)[O-])cc3)c(=O)n2ccn1-c1ccccc1 is lower in Inhibition: -5.04% for the first, -7.73% for the second.
